{"source": "PubChem BioAssay AID2401", "about": "(Southern Research Specialized Biocontainment Screening …, 2010)", "note": "Screen size: about 2,200 compounds; about 530 (24%) were called active.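 The calls were made as follows: active = inhibition above a set limit at one or more concentrations of the dose series; inactive = inhibition under that limit at every dose.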 These entries were drawn from the full list. Results with a measured potency or affinity are listed apart.", "data": [{"assay": "S. Typhimurium nonspecific reporter signal inhibition – Salmonella Typhimurium, GFP fluorescence, counter-screen for PhoP regulon inhibitor project, dose response (AID 2401);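 also: S. typhimurium with Mg-insensitive nmpC-GFP reporter grown at 10 µM Mg2+; drop in reporter fluorescence reflects general culture growth inhibition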", "conditions": "4 h; series mostly up to 150 µM", "values": [{"smiles": "NC(=O)N1OCC2COc3ccc4ccccc4c3C21", "note": "(stereo not given)", "outcome": "inactive"}, {"smiles": "Cc1ccc(NC(=O)COC(=O)C2(c3ccc(Cl)cc3)CCCC2)cc1", "outcome": "inactive"}, {"smiles": "COc1ccc(/C=C(\\NC(=O)/C=C/c2ccco2)C(=O)NCCc2nc3ccccc3[nH]2)cc1", "outcome": "inactive"}, {"smiles": "C=CCOc1ccccc1CNCCCN1CCOCC1", "outcome": "inactive"}, {"smiles": "FC(F)(F)C1=CC(c2ccc(Br)cc2)=NCCN1", "outcome": "inactive"}, {"smiles": "CCCCC(=O)NCCNC(=O)c1cc(OCC(F)(F)F)ccc1OCC(F)(F)F", "outcome": "inactive"}, {"smiles": "CCOc1ccc2c(c1)nc(SCC(=O)c1ccc(Br)s1)n2C", "outcome": "inactive"}, {"smiles": "Cc1ccc(-c2csc(=S)n2CC(=O)OCC(=O)NCc2ccco2)cc1", "outcome": "inactive"}, {"smiles": "O=C(CN1CCN(Cc2ccccc2)CC1)c1c[nH]c2ccccc12", "outcome": "inactive"}, {"smiles": "O=C(CCCOc1ccccc1)N1CCCc2ccccc21", "outcome": "inactive"}, {"smiles": "CCc1nc(SCC(=O)N2CCCc3ccccc32)c2oc3ccccc3c2n1", "outcome": "inactive"}, {"smiles": "Cc1ccc2c(c1)[nH]c1c(N3CCN(Cc4ccccc4)CC3)ncnc12", "outcome": "inactive"}, {"smiles": "C/C(Nc1ccc(F)cc1)=C(/C#N)C(N)=O", "outcome": "inactive"}, {"smiles": "CN(C)c1ccc(/C=N/c2cc(-c3ccccc3)nn2-c2ccccc2)cc1", "outcome": "inactive"}, {"smiles": "CCC(CC)C(=O)NCCc1ccc(OC)cc1", "outcome": "inactive"}, {"smiles": "CCOc1c(Br)cc(CNCc2cccs2)cc1OC", "outcome": "inactive"}, {"smiles": "S=C(NCc1ccncc1)Nc1ccc(Cl)c(Cl)c1", "outcome": "inactive"}, {"smiles": "O=C(NC(NC(=S)Nc1ccc(Cl)c(Cl)c1)C(Cl)(Cl)Cl)c1ccco1", "note": "(stereo not given)", "outcome": "inactive"}, {"smiles": "Cc1ccsc1/C=N/NC(=O)Cn1cnc2ccccc21", "outcome": "inactive"}, {"smiles": "Cc1cc(NC(=O)c2ccccc2-c2ccccc2)ccc1Br", "outcome": "inactive"}, {"smiles": "CC1=CC2=NC(=O)/C(=C\\c3cc(C)n(-c4ccc(F)cc4)c3C)C(=N)N2O1", "outcome": "inactive"}, {"smiles": "CC(=O)NCCOc1c(C)cc(S(N)(=O)=O)cc1C", "outcome": "inactive"}, {"smiles": "O=C(NCCc1ccc(Cl)cc1)/C(=C/c1cccnc1)NC(=O)c1ccccc1", "outcome": "inactive"}, {"smiles": "Cc1ccc(S(=O)(=O)N2CCC(C(N)=O)CC2)c(C)c1C", "outcome": "inactive"}, {"smiles": "Cc1nc([N+](=O)[O-])c(Br)n1CC(=O)c1ccccc1", "outcome": "inactive"}, {"smiles": "CC(=O)Nc1ccc(-n2nnnc2SCC(=O)Nc2cccc(NC(=O)c3ccco3)c2)cc1", "outcome": "inactive"}, {"smiles": "COc1ccc(C(=O)Nc2cc(C)ccc2NC(=O)COc2ccccc2)cc1", "outcome": "inactive"}, {"smiles": "C=CCn1c(SCC(=O)Nc2nnc(CC)s2)nnc1-c1cccnc1", "outcome": "inactive"}, {"smiles": "Cc1ccc(C(=O)NCC(=O)NCC(=O)OCC(=O)c2ccc([N+](=O)[O-])cc2)cc1", "outcome": "inactive"}, {"smiles": "CCc1ccccc1NC(=O)c1nnn(CC(=O)Nc2cccc(C)c2C)c1N", "outcome": "inactive"}, {"smiles": "CC1CC(C)CN(CCCSc2ccccc2)C1", "note": "(stereo not given)", "outcome": "inactive"}, {"smiles": "COc1cccc(NC(=O)CNC(=O)c2cccs2)c1", "outcome": "inactive"}, {"smiles": "COCC(=O)N(Cc1ccco1)c1nnc(C2CCOC2)s1", "note": "(stereo not given)", "outcome": "inactive"}, {"smiles": "Cc1ccc(C(C)C)cc1C(=O)CC1(O)C(=O)N(C)c2ccccc21", "note": "(stereo not given)", "outcome": "inactive"}, {"smiles": "COC(=O)CSc1nc(SCc2ccccc2Cl)nc2c1CCCC2", "outcome": "inactive"}, {"smiles": "CCOC(=O)c1[nH]c2ccccc2c1NC(=O)C(C)(C)C", "outcome": "inactive"}, {"smiles": "COc1ccc2nc(Nc3nc4cc5c(cc4s3)OCCO5)sc2c1", "outcome": "inactive"}, {"smiles": "NNc1nc2c(-c3cccc(C(F)(F)F)c3)nnn2c2ccccc12", "outcome": "inactive"}, {"smiles": "COc1ccc2oc(=O)cc(C)c2c1", "outcome": "inactive"}, {"smiles": "COc1cccc(C(=O)Oc2c(CN3CCOCC3)cc(Cl)c3cccnc23)c1", "outcome": "inactive"}, {"smiles": "COc1ccccc1N1CCN(C(CNS(=O)(=O)c2ccccc2)c2cccnc2)CC1", "note": "(stereo not given)", "outcome": "inactive"}, {"smiles": "c1coc(CNc2c3c(nc4ncnn24)CCCC3)c1", "outcome": "inactive"}, {"smiles": "O=C(NNc1nc(-c2ccccc2)cs1)c1ccco1", "outcome": "inactive"}, {"smiles": "COCCNS(=O)(=O)c1cccn1-c1ncc(C(F)(F)F)cc1Cl", "outcome": "inactive"}, {"smiles": "CC(=O)c1c(C)n([O-])c2cc(F)c(F)cc2[n+]1=O", "outcome": "inactive"}, {"smiles": "CCOC(=O)CN(C)Cc1c[nH]c2ccccc12", "outcome": "inactive"}, {"smiles": "O=c1c2cc(Br)ccc2nc(-c2ccccc2)n1O", "outcome": "inactive"}, {"smiles": "N#Cc1c(-c2ccco2)cc(-c2ccc(F)cc2)nc1N", "outcome": "inactive"}, {"smiles": "O=C1N2CCCc3cccc(c32)C12Nc1ccccc1S2", "note": "(stereo not given)", "outcome": "inactive"}, {"smiles": "CN1CCN(C(c2cccc(C(F)(F)F)c2)c2nnnn2C(C)(C)C)CC1", "note": "(stereo not given)", "outcome": "inactive"}, {"smiles": "C#CCN1C(=O)C(O)(CC(=O)c2ccc(OC)c(OC)c2)c2ccccc21", "note": "(stereo not given)", "outcome": "inactive"}, {"smiles": "CCCCn1cnc2sc(-c3ccccc3)cc2c1=O", "outcome": "inactive"}, {"smiles": "O=C(Nc1ccc2c(c1)OCO2)c1cnn2cccnc12", "outcome": "inactive"}, {"smiles": "CN(C)S(=O)(=O)Oc1ccsc1C(=O)Nc1ccccc1Cl", "outcome": "inactive"}, {"smiles": "CCSc1cc(N2CCCC2)nc(-c2cccc(C)c2)n1", "outcome": "inactive"}, {"smiles": "CC(C)c1ccc(C2C3CSCC=C3C(C#N)=C(N)C2(C#N)C#N)cc1", "note": "(stereo not given)", "outcome": "inactive"}, {"smiles": "Cn1c(CN2CCCCC2)nc2cc(NS(=O)(=O)c3ccc(Cl)cc3)ccc21", "outcome": "inactive"}, {"smiles": "COc1ccc(S(=O)(=O)N2Cc3ccccc3CC2C(=O)N2CCOCC2)cc1OC", "note": "(stereo not given)", "outcome": "inactive"}, {"smiles": "Clc1ccc(SCCCCn2ccnc2)cc1", "outcome": "inactive"}, {"smiles": "O=c1[nH]c(NNC(=S)NCc2ccccc2)nc2c1C1(CCCCC1)Cc1ccccc1-2", "outcome": "inactive"}, {"smiles": "O=C(CSc1nnc2c(Cl)cc(Cl)cn12)NC1CCS(=O)(=O)C1", "note": "(stereo not given)", "outcome": "inactive"}, {"smiles": "O=S1(=O)C=CC(Nc2cccc(Cl)c2)C1", "note": "(stereo not given)", "outcome": "inactive"}, {"smiles": "CCc1cccc(NC(=O)Nc2cccs2)c1", "outcome": "inactive"}, {"smiles": "COc1cccc2c(=O)c3c(cnn3C)n(C)c12", "outcome": "inactive"}, {"smiles": "COC(=O)c1cccc(NC(=O)CCCOc2ccccc2)c1", "outcome": "inactive"}, {"smiles": "O=C(NCc1cccs1)c1cccc(Nc2nc3ccc(Br)cc3[nH]2)c1", "outcome": "inactive"}, {"smiles": "Cn1c(=O)n(CC(=O)Nc2ccccc2)c2ccccc21", "outcome": "inactive"}, {"smiles": "O=C(O)C1CC=CCC1C(=O)NC12CC3CC(CC(C3)C1)C2", "note": "(stereo not given)", "outcome": "inactive"}, {"smiles": "O=C(OCc1nnc(-c2ccccc2)o1)c1ccc(S(=O)(=O)NCc2ccco2)cc1", "outcome": "inactive"}, {"smiles": "Cc1nc(NC(=O)c2ccccc2)sc1-c1csc(Nc2ccc(F)cc2)n1", "outcome": "inactive"}, {"smiles": "Cc1ccc(C[n+]2cc(-c3ccc(Cl)cc3)n3c2CCC3)cc1", "outcome": "inactive"}, {"smiles": "COc1ccc(-c2csc(NC(=O)C3CCCO3)n2)cc1", "note": "(stereo not given)", "outcome": "inactive"}, {"smiles": "Cc1ccc(NC(=O)CCN2CCc3ccccc3C2)cc1", "outcome": "inactive"}, {"smiles": "CN(C)CC(=O)Nc1nc(-c2ccccc2)cs1", "outcome": "inactive"}, {"smiles": "CCOC(=S)SCC(=O)Nc1nc(-c2ccccc2)cs1", "outcome": "inactive"}]}]}
